Screening data (PubChem)
TDP1 inh = TDP1 (human) enzyme inhibition. Q9NUW8. recombinant TDP1, AlphaScreen DNA substrate cleavage. Potency, µM (series often up to 130 µM), for inactives: at the top dose activity change, negative = inhibition, actives largely listed as inhibitors. 0.28% of 350,000 active. AID 485290; further: potency means the concentration at half of the fitted maximal effect; on the % scale 0 is the no-effect control and ±100 the full control effect; nearly all actives have a fitted effect of over 40% in size
Target sequence (Q9NUW8 whole entry, looked up): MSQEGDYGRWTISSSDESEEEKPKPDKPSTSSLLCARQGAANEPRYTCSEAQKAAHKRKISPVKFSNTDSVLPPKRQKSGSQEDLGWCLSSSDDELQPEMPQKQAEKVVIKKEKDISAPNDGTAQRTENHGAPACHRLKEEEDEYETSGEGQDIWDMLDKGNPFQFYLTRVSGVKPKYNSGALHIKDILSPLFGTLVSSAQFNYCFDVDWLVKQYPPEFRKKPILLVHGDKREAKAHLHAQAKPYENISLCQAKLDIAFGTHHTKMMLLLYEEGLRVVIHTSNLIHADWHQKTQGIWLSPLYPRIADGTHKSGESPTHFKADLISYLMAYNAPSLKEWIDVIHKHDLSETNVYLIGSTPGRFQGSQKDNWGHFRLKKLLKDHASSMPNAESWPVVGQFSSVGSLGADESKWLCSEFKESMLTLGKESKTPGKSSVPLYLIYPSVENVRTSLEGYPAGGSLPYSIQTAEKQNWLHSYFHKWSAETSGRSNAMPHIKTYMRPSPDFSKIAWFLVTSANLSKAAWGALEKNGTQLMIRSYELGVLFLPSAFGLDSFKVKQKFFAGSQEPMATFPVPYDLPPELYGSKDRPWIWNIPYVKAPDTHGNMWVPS
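Tdp1 1 nM final; 15 min RT w/ cpd; substrate 15 nM, 5 min; beads 10 ug/ml, 10 min; AlphaScreen read. Neg ctrl: no enzyme.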
TDP1 cell CPT = DT40-hTDP1 cell growth loss with CPT. chicken DT40 Tdp1-/-;hTDP1 cells + 20 nM CPT, ATP luminescence, 48 h. Potency, µM (series often up to 46.2 µM), for inactives: at the top dose activity change, negative = growth inhibition, actives largely listed as inhibitors. 12% of 420,000 active. AID 686979; further: potency means the concentration at half of the fitted maximal effect; on the % scale 0 is the no-effect control and ±100 the full control effect; nearly all actives have a fitted effect of over 55% in size
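Chicken DT40 Tdp1-/- cells stably complemented with human TDP1 were seeded at 400 cells/well in medium containing 20 nM camptothecin, exposed to pin-transferred compounds, and grown at 37 °C for at least 48 hr. Viability was read as ATP luminescence.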
HepG2 tox = counter-screen for TGF-b inhibitors: cytotoxicity in HepG2 cells | HepG2 CAGA-GFP viability, ATP luminescence, 18 h | 0.76% of 410,000 active | AID 588856 | Potency, µM (highest dose often 46.1 µM), for inactives: at the top dose activity change, negative = cytotoxicity, actives largely listed as cytotoxic; further: potency means the concentration at half of the fitted maximal effect
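HepG2 CAGA-GFP cells (1000/well, DMEM with 1% FBS) received compound, then TGF-beta at 500 pg/mL final, and were incubated 18 hours at 37 degrees C. Viability was read by CellTiter-Glo luminescence. Media-only wells were set as complete cell-killing and DMSO as no toxicity.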
IL-1B inflam inh = blocks inflammasome-driven IL-1 beta release. activity change, % at 57.5 µM. AID 743279. 4.7% of 360,000 active. THP-1 LPS/ATP IL-1B secretion, AlphaLISA, 16 h; active compounds read low; in the data active means activity change below about -50%; inconclusive means mostly about -30% to -49%; further: on the % scale 0 is the no-effect control and ±100 the full control effect
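THP-1 cells pretreated 1 hr with compounds (up to 57.5 uM final), then stimulated with LPS (250 ng/mL final) plus ATP (1.25 mM final); secreted IL-1B measured by AlphaLISA after 16 hr, decreased signal indicating inhibition.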
TGFb inhibitor = inhibitors of TGF-b signaling | HepG2 CAGA-GFP TGF-b/SMAD3 reporter, GFP fluorescence, 18 h; TGF-beta stimulated, 500 pg/mL final | 1.2% of 410,000 active | Potency, µM (titrated, usually from 46.1 µM), for inactives: top-dose activity, negative = inhibition, actives largely listed as inhibitors; further: potency means the concentration at half of the fitted maximal effect; on the % scale 0 is the no-effect control and ±100 the full control effect; nearly all actives have a fitted effect of over 65% in size
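GFP signal (ex488/em500-530) from TGF-beta-stimulated HEPG2 CAGA-GFP cells, 500 pg/mL final, 18 h at 37 degrees C in DMEM plus 1% FBS, normalized to unstimulated and DMSO-stimulated controls.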
DT40 TDP1 no CPT = qHTS for Inhibitors of human tyrosyl-DNA phosphodiesterase 1 (TDP1): qHTS in cells in absence of CPT; DT40 Tdp1-/- hTDP1 cells, no CPT, ATP luminescence, 48 h; Potency, µM (top dose mostly 46.2 µM), for inactives: top-dose activity change, negative = growth inhibition, usual class: inhibitors; 15% of 420,000 active; further: potency means the concentration at half of the fitted maximal effect; on the % scale 0 is the no-effect control and ±100 the full control effect; nearly all actives have a fitted effect of over 55% in size
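Seeded 400 DT40-hTDP1 cells/well (vehicle DMSO, no 20 nM CPT); pinned compounds; ≥48 hr at 37 °C; CellTiter-Glo luminescence as viability measure.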
Starred values were filed as active, the others as inactive; ? = inconclusive; nt = no result given; [ ] = dose if it differs, or a comment. This is a sample that favours compounds with a hit; in the whole collection about 19% have one here. Unless noted, the call rests on the fitted dose curve; in most records, active means well fitted curve in the direction sought with a large enough effect; inconclusive means small, poorly fitted or top-dose-only effect, or another doubt; inactive means no such curve, though single readings can be large; an effect the other way counts as inactive or inconclusive.

SMILES	TDP1 inh	TDP1 cell CPT	HepG2 tox	IL-1B inflam inh	TGFb inhibitor	DT40 TDP1 no CPT
CC1(C(=O)NS(=O)(=O)c2cccc(F)c2)CCN1C(=O)C1(c2ccc(Cl)cc2)CCC1 (centres undefined)	nt	-24%	-3%	0	-3%	2%
COc1ccc(C)cc1S(=O)(=O)N(CC(=O)NCc1ccco1)c1ccc(C)cc1	1%	?	-3%	-10	0%	-6%
Cc1ccc[n+](CC(=O)/C=C2\N(C)c3ccccc3C2(C)C)c1	0%	1.2µM*	-3%	-3	?	1.6µM*
C/C(=N\NC(N)=O)c1ccc(-n2ccnc2)cc1	6%	-5%	-10%	-5	7%	-2%
O=S(=O)(Nc1cc(F)ccc1F)c1ccc2[nH]c3c(c2c1)CCCC3	6%	?	-52%	nt	?	?
COc1ccc2cc(CN(CCc3ccccc3)Cc3nnnn3Cc3ccco3)c(=O)[nH]c2c1	11%	?	-2%	-25	13%	16µM*
COC(=O)c1sccc1S(=O)(=O)N(CC(=O)Nc1ccc(C)cc1)c1ccccc1	7%	?	-10%	nt	-24%	21µM*
Cc1ccc(C)c(NC(=O)CN(C)C(=O)C2CCN(C(=O)Nc3ccccc3)CC2)c1	nt	-1%	2%	-16	27%	-16%
CCOCCCn1c(=N)c(C(=O)NC2CCCC2)cc2c(=O)n3cccc(C)c3nc21	nt	?	-4%	nt	3%	21µM*
CS(=O)(=O)C1=NN2C(=N)/C(=C\c3ccc(OC(=O)c4ccco4)cc3)C(=O)N=C2S1	50µM*	-1%	-8%	76	-7%	-9%
CC(C)(C)C(=O)Nc1nc2nc(-c3ccccc3)cc(=O)n2[nH]1	-7%	0%	3%	nt	-5%	2%
CCn1cc(C(=O)O)c(=O)c2cc(F)c(N3CCN(C(=S)NC(=O)c4ccc(OC)cc4)CC3)cc21	79µM*	?	-11%	13	0%	?
CCOC(=O)c1ccc(N2CCN(c3cc(C)ccc3C)CC2)c(NC(=O)Nc2ccccc2)c1	-3%	5.8µM*	-3%	nt	-3%	2.9µM*
COc1ccc(NC(=O)CSc2nccn2-c2cccc(OC)c2)cc1	12%	4%	4%	-7	3%	-28%
Cc1cc(N2CCN(Cc3nc(-c4ccc(F)cc4)oc3C)CC2)cc(C)n1	nt	?	-26%	-6	?	?
COc1ccc(N2CCN(CCCNC(=O)c3ccc4nc(CCc5ccccc5)oc4c3)CC2)cc1	10%	15µM*	-16%	nt	-14%	16µM*
COc1cc(NC(=O)c2ccccc2-c2ccccc2)cc(OC)c1	-9%	?	13%	-9	-1%	?
Cc1nc2ccccc2nc1OCc1cccc(Cl)c1	1%	?	-43%	19	11µM*	15µM*
CCc1nc2ccc(C(=O)N(C)Cc3ccccc3)cn2c1N(C)CCCc1ccccc1	nt	?	-53%	-26	?	13µM*
CCc1ccc(C2c3c(-c4ccccc4O)n[nH]c3C(=O)N2Cc2cccnc2)cc1 (centres undefined)	7%	16µM*	-64%	nt	?	?
O=[N+]([O-])c1nn(-c2cccc(Cl)c2)n(O)c1=NCc1cccnc1	3%	8.2µM*	-21%	-9	-26%	13µM*
O=c1cc(-c2ccccc2)c2ccc(O)cc2o1	nt	-16%	-7%	-60*	-2%	?
CCCCCCCCCCCCCCCC(=O)OCC1OC(n2ccc(N)nc2=O)C(O)C1O (centres undefined)	nt	0.52µM*	-4%	0	0%	0.65µM*
O=C(c1ccco1)c1nnn(Cc2ccccc2)c1-c1ccccc1	0%	?	-26%	-3	-28%	21µM*
O=S(=O)(Nc1ccc(Cl)cn1)c1cccs1	3%[0.0935 µM]	13%	1%	35	6%	-3%
SMILES	TDP1 inh	TDP1 cell CPT	HepG2 tox	IL-1B inflam inh	TGFb inhibitor	DT40 TDP1 no CPT
Cc1ccc(OCCCCNC(C)c2ccccc2)c(C)c1 (centres undefined)	nt	?	-49%	-91*	?	?
COc1ccccc1C1=Nn2c(nc3sc(C(=O)Nc4ccccc4Cl)c(C)c3c2=O)SC1	3%	?	-30%	nt	0%	?
Cc1ccc(-c2c(C)cc3oc(=O)cc(-c4ccccc4)c3c2C)cc1	0%[56.1 µM]	?	-10%	40	-27%	23µM*
COCCN=C1N[C@@H](c2ccccc2)C(C(=O)OC)=C(C)N1Cc1ccccc1	nt	?	-16%	-17	1%	23µM*
Cc1ccc(-c2nc3ccc(C)cn3c2CC2CCCCC2)cc1	nt	?	nt	18	nt	16µM*
Oc1ccc(CNCc2ccccc2F)c2cccnc12	1%	nt	nt	nt	nt	nt
Nc1ccn([C@H]2CC[C@@H](CO)O2)c(=O)n1	11%	7.5µM*	0%	2	4%	11µM*
COc1ccccc1NC(=O)C(Cc1ccccc1)NS(=O)(=O)c1ccc2c(c1)CCN2C(C)=O (centres undefined)	2%	4%	-20%	nt	-32%	-28%
CN(C(=O)CSc1nc2ccccc2n1CC(=O)NCc1ccc(F)cc1)c1ccc(F)cc1	4%	?	-20%	nt	?	?
CC(C)(C)c1ccc(C(=O)NC(=S)Nc2nc3c(s2)CCCC3)cc1	7%	26µM*	-26%	?	-6%	29µM*
CC1Cn2c(C(=O)NCc3ccccc3Cl)cc3cccc(c32)S1 (centres undefined)	-6%	?	-19%	nt	-14%	?
COc1ccc2c(c1)OC[C@H]1[C@H]2N2C(=O)CN(Cc3ccco3)C(=O)[C@@]2(C)[C@H]1c1ccccc1	4%	?	1%	-21	10%	?
CCc1c(-c2ccccc2)nc2ccccc2c1C(=O)NCCc1ccccc1	5%	?	-44%	nt	?	23µM*
COc1cccc(C(C)NC(=O)C2CCCC2)c1 (centres undefined)	4%	-1%	-2%	23	0%	0%
Fc1cccc(NCc2cccn2-c2nnc(N3CCOCC3)s2)c1	2%	?	-8%	nt	8%	?
Cc1nnc(NC(=O)CSc2nccn2Cc2ccccc2)s1	4%	-11%	-27%	0	-4%	?
N#Cc1cccc(-c2cncnc2NCCc2cnc[nH]2)c1	nt	-12%	nt	nt	nt	-25%
CN(C)S(=O)(=O)c1ccc(N2CCN(S(=O)(=O)c3ccc(F)cc3)CC2)c(Cl)c1	1%	18µM*	-58%	-25	?	18µM*
O=C1CCC[C@@H]2C[C@@]3(C[C@@H]4CCN1[C@H]24)Nc1cc(Cl)ccc1NC3=NC1CCCCC1	nt	?	0%	23	?	?
